# In the library only some 2.3% were active in any assay of this set; here they are far more common.
# CHRM1 antagonist: blocks human M1 muscarinic receptor; P11229; CHO-K1 hM1, Fluo-8 calcium fluorescence, ACh EC80 antagonist; inhibition, % at 3 µM; actives 1.3% (n = 360,000);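 active means percent inhibition above its own plate's cutoff, namely the mean of that plate's compound wells plus 3 SD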;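 further: peak over basal fluorescence ratio during 140 s after agonist addition; 0% = ACh EC80 plus DMSO and 100% = DMSO alone without agonist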
# Target sequence (P11229 whole entry, looked up): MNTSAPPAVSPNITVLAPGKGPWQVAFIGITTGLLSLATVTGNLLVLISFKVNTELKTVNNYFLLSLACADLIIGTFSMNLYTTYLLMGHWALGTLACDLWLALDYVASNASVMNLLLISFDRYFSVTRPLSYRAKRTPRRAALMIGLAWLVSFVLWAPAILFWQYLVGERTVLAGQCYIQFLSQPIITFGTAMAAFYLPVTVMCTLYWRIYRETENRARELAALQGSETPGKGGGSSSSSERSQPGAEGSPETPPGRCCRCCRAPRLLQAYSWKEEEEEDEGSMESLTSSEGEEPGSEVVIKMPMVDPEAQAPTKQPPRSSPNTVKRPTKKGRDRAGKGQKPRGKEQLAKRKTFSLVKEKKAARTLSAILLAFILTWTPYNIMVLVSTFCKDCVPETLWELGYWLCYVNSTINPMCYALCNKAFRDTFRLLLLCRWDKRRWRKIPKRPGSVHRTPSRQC
# CHO-K1 Ca ag: M1 agonist counterscreen hit in parental CHO-K1 cells; AID 602248; Fluo-8 calcium fluorescence; scaled to maximal ATP response, vehicle zero; actives 0.48% (n = 360,000); activation, % at 3 µM; in the data active means activation above about 15%;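 further: untransfected CHO-K1 host cells lacking M1 receptor as counterscreen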
# CHRM1 agonist: human M1 muscarinic receptor agonism; actives 0.33% (n = 360,000); activation, % at 3 µM; CHO-K1 hM1, Fluo-8 calcium fluorescence, agonist mode; 0% DMSO, 100% acetylcholine EC100;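 active means activation above the run's mean compound activation plus 3 SD, cut at about 16% in these data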;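 further: peak over basal fluorescence ratio within a 140 s kinetic read after compound addition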
# M1 PAM parental: nonselective activator or artifact in parental CHO-K1 calcium assay; ATP EC20, Fluo-8 calcium fluorescence; 0% at ATP EC20, 100% at ATP max; activation, % at 3 µM; actives 0.02% (n = 360,000); AID 602247;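 active means activation above the run cutoff, the mean activation of all test compounds plus 3 SD, cut at about 40% in these data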;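 further: peak over basal fluorescence ratio in a 140 s read after ATP addition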
# CHO-K1 Ca antag: nonselective inhibitor or artifact in parental CHO-K1 cells. ATP-induced calcium, Fluo-8 fluorescence. inhibition, % at 3 µM. actives 0.6% (n = 360,000). AID 602250;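 active means inhibition above a per-plate cutoff, the plate's mean sample inhibition plus 3 SD, cut at about 24% in these data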;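 further: 0% = DMSO plus EC80 ATP and 100% = DMSO alone without ATP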
# CHRM1 PAM: positive allosteric modulators of human M1 muscarinic receptor. P11229. CHO-K1 hM1, Fluo-8 calcium fluorescence, ACh EC20; 0% = ACh EC20, 100% = maximal ACh. activation, % at 3 µM. actives 0.088% (n = 360,000). AID 588819; in the data active means activation above about 19%, passing the limit was not always enough
# An asterisk follows results filed as active; . = not tested or not shown.
SMILES,CHRM1 antagonist,CHO-K1 Ca ag,CHRM1 agonist,M1 PAM parental,CHO-K1 Ca antag,CHRM1 PAM
O=C(Cc1ccccc1)NC1CCN(C(=O)NCc2ccccc2)CC1,-3,1,-3,22,-13,0
CC1=C(C(=O)N(C)C)CC(CC(=O)NCCCCc2ccccc2)C(=O)N1Cc1ccccc1 (centres undefined),-15,0,35*,13,-4,-1
O=C(NCCNC(=O)Nc1ccc(Cl)cc1)Nc1ccc(Cl)cc1,4,0,0,-19,0,-2
CCc1ccc2c(c1)Sc1ccccc1CC2N1CCN(C)CC1 (centres undefined),53*,10,0,17,-2,-22
COc1cc(C2C(C#N)=C(N)Oc3c2oc(CO)cc3=O)ccc1OC(C)C (centres undefined),-8,1,-4,14,-9,11
Cc1cccc(/C=C/c2onc(C)c2S(=O)(=O)N2CCC(C(=O)NC(C)C)CC2)c1,-4,0,-2,10,-3,1
Cn1nc(C(C)(C)C)cc1NC(=O)C1(C)CCN1C(=O)CC(c1ccccc1)c1ccccc1 (centres undefined),-9,0,-9,2,6,-2
Oc1ccccc1/C=N/N1CCCCC1,5,0,31*,1,-3,-5
CCN(CC)S(=O)(=O)c1cccc(-c2nnc(SCCOc3ccc(Cl)cc3)o2)c1,-20,0,-2,18,-8,2
CC1(c2nnnn2Cc2ccccc2)CCC(=O)N1Cc1ccc(F)cc1 (centres undefined),.,1,.,-2,-2,.
c1ccc(Cc2noc(CN3CCC(CN4CCOCC4)CC3)n2)cc1,19,0,-8,-2,-8,-12
O=C(Nc1ccccc1)Nc1ccc(Cl)c(S(=O)(=O)N2CCOCC2)c1,23,18*,3,-7,10,-11
C=CCNC(=S)NNc1nc2sc3c(c2c(=O)[nH]1)CC(C)(C)OC3,-3,0,-6,-10,6,2
COc1ccc(/C=N/NC(=O)CNc2n[nH]c(=O)[nH]c2=O)cc1OC,16,0,-4,-8,27*,-9
CN(CC(=O)Nc1ccccc1Sc1ccccc1)C1CCCCC1,2,0,-7,-2,3,-6
CCOC(=O)c1ccc(N=C2SC(C(=O)NCCc3ccccc3)CC(=O)N2C)cc1 (centres undefined),8,1,-5,-12,-9,-1
O=C(NC1CCc2ccccc21)c1cc(COc2cncc(Cl)c2)on1 (centres undefined),-1,8,2,4,-6,1
COc1ccc2oc(CS(=O)c3ccccc3)c(C(=O)O)c2c1 (centres undefined),-9,1,-2,20,-8,3
O=S1(=O)CC=C(CSc2nc3ccccc3[nH]2)C1,26*,0,-11,-7,13,-19
CCCCN1CC(N2CCN(CCO)CC2)CS1(=O)=O (centres undefined),-1,0,20*,9,17,17
O=C(c1ccco1)N1CCN(C(c2ccccc2Cl)c2nnnn2Cc2cccs2)CC1 (centres undefined),10,5,0,6,14,-12
Cc1cc(F)ccc1NC(=O)Cn1c(C)csc1=O,-11,1,-4,1,-9,6
CCOC1=C2CN(S(=O)(=O)c3ccc(C)cc3)[C@@H](c3ccccc3)C[C@H]2[C@H]2C(=O)N(c3ccccc3)C(=O)[C@H]2C1,11,3,-4,5,28*,-1
Cc1cc(/C=C2/SC(=S)N(c3cccc(C(F)(F)F)c3)C2=O)c(C)n1-c1cccnc1,43*,9,6,5,36*,-21
NC(=O)c1ccsc1NC(=O)COC(=O)/C=C/c1ccccc1[N+](=O)[O-],23,18*,5,1,-1,-20
CC1(C)Cc2c(sc3nn[nH]c(=O)c23)CO1,-15,1,-4,25,-10,5
CCOC(=O)C1CCN(C2CCN(Cc3nc(-c4ccccc4)no3)CC2)CC1,-6,1,-13,-2,5,0
O=C(Nc1nnc(-c2cccs2)o1)c1cccc(C(F)(F)F)c1,-4,32*,41*,17,5,-8

# Compound activity: PubChem, The Scripps Research Institute Molecular Screening Center
